Screening data (PubChem BioAssay)
Cav3 T inh – Cav3.2 calcium influx blockers – cell-based, Fluo-4 calcium fluorescence, FDSS, MLSMR library, primary screen. Voltage-dependent T-type calcium channel subunit alpha-1H (Homo sapiens), O95180. Cav3.2-expressing cells; hits give low values. B-score at 10 µM. actives 4% (n = 100,000);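 active means single-dose well whose peak fluorescence ratio is a statistical outlier from its plate by either plate-standardised score or position-corrected B-score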
IL1B NFkB pot – enhancers of NFkB p65 translocation in HUVEC – imaging, IL-1B stimulus, high-content imaging, primary screen. HUVEC IL-1B NFkB p65 nuclear translocation imaging. activation, % at 2 µM. actives 0.3% (n = 94,000);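 active means activation above 40%, about the mean plus 3 SD, also judged a hit on visual image review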;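 further: percent activation is computed from the nuclear over cytoplasmic p65 intensity ratio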
IL1B cytotox – cytotoxicity in IL-1B stimulated HUVEC, primary screen, cytotoxicity control for IL-1B NFkB translocation project, imaging, Hoechst nuclear count, IL-1B stimulus | HUVEC cell count loss | cell count reduction, % at 2 µM | actives 0.41% (n = 94,000);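 active means cell count reduction more than 3 SD above the screen-wide mean, cut at about 70% in these data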
IL1B NFkB inh – inhibitors of IL-1B driven NFkB p65 nuclear import, primary screen, imaging, HUVEC, IL-1B stimulus, high-content imaging. inhibition, % at 2 µM. HUVEC IL-1B NFkB p65 nuclear translocation imaging. actives 0.43% (n = 94,000). AID 796, 2007;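 active means inhibition above about 30% together with a positive call from visual inspection of the well image, limit read from the data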;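 further: nuclear over cytoplasmic p65 intensity ratio measured by imaging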
A number is an active result. Only some compounds are listed: those with a hit (about 4.4% of all), similar ones and a draw of the others.

Results for COC(=O)c1ccccc1NS(=O)(=O)c1cn(C)c(=O)n(C)c1=O ?
Cav3 T inh: inactive; IL1B NFkB pot: inactive; IL1B cytotox: inactive; IL1B NFkB inh: inactive

What do the screens show for `Cc1c(C(=O)NN2CCCCC2)nn(-c2ccc(Cl)cc2Cl)c1-c1ccc(I)cc1`?
Cav3 T inh: -4.9

Results for CCOC(=O)c1cccc(NC2c3ccccc3C(=O)N2Cc2ccco2)c1 (stereo not drawn) ?
Cav3 T inh: -6.6; IL1B NFkB pot: inactive; IL1B cytotox: inactive; IL1B NFkB inh: inactive

Results for COCCN1C(=O)C(O)=C(C(=O)c2ccco2)C1c1cccc(Oc2ccccc2)c1 (stereo not drawn) ?
Cav3 T inh: -3.8; IL1B NFkB pot: inactive; IL1B cytotox: inactive; IL1B NFkB inh: inactive

How did Oc1ccccc1C1=Nc2nc3ccccc3n2C(c2ccccc2)C1 (stereo not drawn) do in these assays?
Cav3 T inh: -7.8; IL1B NFkB pot: inactive; IL1B cytotox: inactive; IL1B NFkB inh: inactive

Results for CCCN(CC(=O)c1cc(C)n(C)c1C)S(=O)(=O)c1cccc(C(F)(F)F)c1 ?
Cav3 T inh: -4.42; IL1B NFkB pot: inactive; IL1B cytotox: inactive; IL1B NFkB inh: inactive

What do the screens show for `COc1cccc(OC)c1C(=O)Nc1cccc(C(C)=O)c1`?
Cav3 T inh: inactive; IL1B NFkB pot: inactive; IL1B cytotox: inactive; IL1B NFkB inh: inactive

How did CN(CCOc1ccc(-c2ccn(S(=O)(=O)c3ccc(Cl)cc3)n2)cc1)c1ccccn1 do in these assays?
Cav3 T inh: -4.67; IL1B NFkB pot: inactive; IL1B cytotox: inactive; IL1B NFkB inh: inactive

Results for Cc1ccc(CNC(=O)C(Cc2ccccc2)NS(=O)(=O)c2cccs2)cc1 (stereo not drawn) ?
Cav3 T inh: inactive; IL1B NFkB pot: inactive; IL1B cytotox: inactive; IL1B NFkB inh: 32.9

What do the screens show for `Cc1nc(N2CCC(C)CC2)c2c(C)c(C(=O)O)sc2n1`?
Cav3 T inh: inactive; IL1B NFkB pot: inactive; IL1B cytotox: inactive; IL1B NFkB inh: inactive

Results for CC(Sc1ccc(Cl)cc1)C(=O)Nc1ccc(S(=O)(=O)N2CCOCC2)cc1 (stereo not drawn) ?
Cav3 T inh: -5.1; IL1B NFkB pot: inactive; IL1B cytotox: inactive; IL1B NFkB inh: inactive

Results for O=S(=O)(NC1CCCCCC1)c1ccc(Br)s1 ?
Cav3 T inh: -4.89; IL1B NFkB pot: inactive; IL1B cytotox: inactive; IL1B NFkB inh: inactive

What do the screens show for `CN(C)C(=O)NC(O)C(Cl)Cl` (stereo not drawn)?
Cav3 T inh: inactive; IL1B NFkB pot: inactive; IL1B cytotox: inactive; IL1B NFkB inh: inactive

Results for CC(C)N(Cc1nc(-c2ccccc2)no1)C(=O)c1ccc(Cl)cc1 ?
Cav3 T inh: inactive; IL1B NFkB pot: inactive; IL1B cytotox: inactive; IL1B NFkB inh: inactive

How did CCOC(=O)c1nn(-c2ccc3c(c2)OCO3)cc1O do in these assays?
Cav3 T inh: inactive; IL1B NFkB pot: inactive; IL1B cytotox: inactive; IL1B NFkB inh: inactive

Results for CS(=O)(=O)N1c2ccccc2[C@]2(Br)C[C@H]3C(=O)N[C@@H](Cc4ccccc4)C(=O)N3[C@H]12 ?
Cav3 T inh: inactive

How did O=S(=O)(Nc1ccc(S(=O)(=O)N2CCCCC2)cc1)c1ccc(Br)s1 do in these assays?
Cav3 T inh: -5.42; IL1B NFkB pot: inactive; IL1B cytotox: inactive; IL1B NFkB inh: inactive

Results for COc1cc2c(cc1OC)C(c1cc3cc4c(cc3[nH]c1=O)OCO4)N(C(=O)C(C)C)CC2 (stereo not drawn) ?
Cav3 T inh: inactive; IL1B NFkB pot: inactive; IL1B cytotox: inactive; IL1B NFkB inh: inactive

How did Cc1ccc(-n2c(Cc3cccn3C)nnc2SCC(=O)N2CCc3ccccc32)cc1 do in these assays?
Cav3 T inh: -3.31; IL1B NFkB pot: inactive; IL1B cytotox: inactive; IL1B NFkB inh: inactive

How did Cc1ccccc1NC1c2ccccc2C(=O)N1Cc1ccco1 (stereo not drawn) do in these assays?
Cav3 T inh: inactive; IL1B NFkB pot: inactive; IL1B cytotox: inactive; IL1B NFkB inh: inactive

Results for Cn1cccc1Cc1nnc(SCC(=O)N2CCCc3ccccc32)n1-c1ccc(F)cc1 ?
Cav3 T inh: -7.92

How did CCOC(=O)c1oc2ccccc2c1CSc1nnnn1-c1ccc(C)cc1 do in these assays?
Cav3 T inh: -3.9; IL1B NFkB pot: inactive; IL1B cytotox: inactive; IL1B NFkB inh: inactive

How did CCOc1ccccc1C(=O)OCC(=O)Nc1ccc(OC(F)F)cc1 do in these assays?
Cav3 T inh: inactive; IL1B NFkB pot: inactive; IL1B cytotox: inactive; IL1B NFkB inh: inactive

Results for O=C(c1ccco1)N1CCN(Cc2nnnn2CCc2ccccc2)CC1 ?
Cav3 T inh: inactive; IL1B NFkB pot: inactive; IL1B cytotox: inactive; IL1B NFkB inh: inactive

Results for O=C(CSc1nc2ccccc2c(=O)[nH]1)Nc1ccc(S(=O)(=O)N2CCCC2)cc1 ?
Cav3 T inh: inactive; IL1B NFkB pot: inactive; IL1B cytotox: inactive; IL1B NFkB inh: 31

What do the screens show for `O=C(OCc1cccs1)c1ccccc1NS(=O)(=O)c1ccc2c(c1)OCCO2`?
Cav3 T inh: -4.8; IL1B NFkB pot: inactive; IL1B cytotox: inactive; IL1B NFkB inh: inactive

Results for Cc1ccc(S(=O)(=O)Oc2ccc(C(c3c(C)[nH][nH]c3=O)c3c(C)[nH][nH]c3=O)cc2)cc1 ?
Cav3 T inh: inactive; IL1B NFkB pot: inactive; IL1B cytotox: inactive; IL1B NFkB inh: inactive

Results for Cc1ccc(OCCSCc2nc3ccccc3[nH]2)cc1 ?
Cav3 T inh: -5.48; IL1B NFkB pot: inactive; IL1B cytotox: inactive; IL1B NFkB inh: inactive

What do the screens show for `Cc1cc(C(=O)OCC(=O)NCCCN2CCCC2=O)c2ccccc2n1`?
Cav3 T inh: inactive; IL1B NFkB pot: inactive; IL1B cytotox: inactive; IL1B NFkB inh: inactive

What do the screens show for `CC(=O)c1ccc(NC(=O)CSc2nc3nc(C)cc(C)n3n2)cc1`?
IL1B NFkB pot: inactive; IL1B cytotox: inactive; IL1B NFkB inh: inactive

Results for Cc1ccc(C(C)C)c(OCC(=O)Nn2c(C)nc3ccccc3c2=O)c1 ?
Cav3 T inh: -5; IL1B NFkB pot: inactive; IL1B cytotox: inactive; IL1B NFkB inh: inactive

Results for Cc1ccc(-c2nc3ccccn3c2NC(=O)c2ccco2)cc1 ?
Cav3 T inh: inactive; IL1B NFkB pot: inactive; IL1B cytotox: inactive; IL1B NFkB inh: inactive

Results for c1ccc2oc(-c3ccc4nc[nH]c4c3)nc2c1 ?
Cav3 T inh: inactive; IL1B NFkB pot: inactive; IL1B cytotox: inactive; IL1B NFkB inh: 52

What do the screens show for `O=C1COc2ccc(C(=O)c3ccccc3C(=O)NCc3ccco3)cc2N1`?
Cav3 T inh: inactive; IL1B NFkB pot: inactive; IL1B cytotox: inactive; IL1B NFkB inh: inactive

What do the screens show for `O=C1c2ccccc2C(Nc2cccc(C(F)(F)F)c2)N1Cc1ccco1` (stereo not drawn)?
Cav3 T inh: -5.2; IL1B NFkB pot: inactive; IL1B cytotox: inactive; IL1B NFkB inh: inactive

What do the screens show for `Cc1cc(C)c(S(=O)(=O)c2ccccc2)c(OC(=O)c2c(Cl)cc(Cl)cc2Cl)n1`?
Cav3 T inh: -6.48

What do the screens show for `CCOC(=O)c1cc2c(=O)n3cccc(C)c3nc2n(CC2CCCO2)c1=NC(C)=O` (stereo not drawn)?
Cav3 T inh: 5.1; IL1B NFkB pot: inactive; IL1B cytotox: inactive; IL1B NFkB inh: inactive

Results for COc1[nH]c(/N=C/c2ccccc2)c(C#N)c1C#N ?
Cav3 T inh: -5.9; IL1B NFkB pot: inactive; IL1B cytotox: inactive; IL1B NFkB inh: inactive

How did COc1ccccc1CNC(=O)c1csc(Cc2ccc(Cl)cc2)n1 do in these assays?
Cav3 T inh: -8; IL1B NFkB pot: inactive; IL1B cytotox: inactive; IL1B NFkB inh: inactive
